Data from PubChem BioAssay AID1159580 (chemical genetic matrix, 2015).
Several values for one entry are separate records, joined by “and”; a condition that tells them apart may be missing. Identical values can stand only once. Screen size: about 5,500 compounds; about 2,000 (36%) were called active. Another 18% or so got no clear call; they are omitted. Rule as the data show it: active = normalized growth mostly below about 0.91 (no sharp cut-off); inconclusive = no clear call, values can overlap the other calls; inactive = mostly above about 0.92. This is one part of the list.

Assay: chemical genetic growth profiling, strain panel (AID 1159580);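 also: tested at 20 µM; growth read once vehicle control cultures reached saturation at 30 °C; 1 = growth at the plate median or of vehicle wells; lower values mean less growth of the strain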
Conditions: growth OD

Measured: normalized growth

CC(CN(C)C)CN1c2ccccc2CCc2ccccc21 (stereo not given)
inactive: S. cerevisiae deletion strains, locus YJR066W, strain TOR1, hits give low values 0.94 | S. cerevisiae deletion strains, locus YKL009W, strain mrt4, hits give low values 1 | S. cerevisiae deletion strains, locus YKL068W, hits give low values 1.01 | S. cerevisiae deletion strains, locus YKL085W, strain MDH1 (second series), hits give low values 1.02 | S. cerevisiae deletion strains, locus YKL085W, strain MDH1, hits give low values 1.02 | S. cerevisiae deletion strains, locus YKL160W, strain elf1, hits give low values 0.978 | S. cerevisiae deletion strains, locus YKL190W, strain CNB1, hits give low values 1.02 | S. cerevisiae deletion strains, locus YKR001C, strain vps1, hits give low values 1.02 | S. cerevisiae deletion strains, locus YKR026C, strain gcn3, hits give low values 0.991 | S. cerevisiae deletion strains, locus YKR091W, strain srl3, hits give low values 0.977 | S. cerevisiae deletion strains, locus YLL001W, strain dnm1, hits give low values 0.989 | S. cerevisiae deletion strains, locus YLL026W, hits give low values 0.979 | S. cerevisiae deletion strains, locus YLL041C, strain sdh2, hits give low values 0.965 | S. cerevisiae deletion strains, locus YLR027C, strain aat2, hits give low values 0.974 | S. cerevisiae deletion strains, locus YLR039C, strain RIC1, hits give low values 1.13 | S. cerevisiae deletion strains, locus YLR058C, strain SHM2, hits give low values 1.01 | S. cerevisiae deletion strains, locus YLR102C, strain apc9, hits give low values 1.02 | S. cerevisiae deletion strains, locus YLR113W, strain HOG1, hits give low values 0.994 | S. cerevisiae deletion strains, locus YLR221C, strain rsa3, hits give low values 0.982 | S. cerevisiae deletion strains, locus YLR258W, strain gsy2, hits give low values 0.984 | S. cerevisiae deletion strains, locus YLR262C, strain YPT6 (second series), hits give low values 1.01 | S. cerevisiae deletion strains, locus YLR262C, strain YPT6, hits give low values 1.12 | S. cerevisiae deletion strains, locus YLR268W, strain sec22, hits give low values 1.02 | S. cerevisiae deletion strains, locus YLR320W, strain mms22, hits give low values 0.947 | S. cerevisiae deletion strains, locus YLR330W, strain CHS5, hits give low values 1.01 | S. cerevisiae deletion strains, locus YLR342W, strain FKS1 (second series), hits give low values 1.04 | S. cerevisiae deletion strains, locus YLR342W, strain FKS1, hits give low values 0.976 | S. cerevisiae deletion strains, locus YLR357W, strain rsc2, hits give low values 0.967 | S. cerevisiae deletion strains, locus YLR370C, strain arc18, hits give low values 0.977 | S. cerevisiae deletion strains, locus YLR371W, strain rom2, hits give low values 1.01 | S. cerevisiae deletion strains, locus YLR384C, strain iki3, hits give low values 0.979 | S. cerevisiae deletion strains, locus YLR418C, strain cdc73, hits give low values 1.02 | S. cerevisiae deletion strains, locus YML016C, strain PPZ1, hits give low values 1.01 | S. cerevisiae deletion strains, locus YML032C, strain rad52, hits give low values 1.01 | S. cerevisiae deletion strains, locus YML120C, strain ndi1, hits give low values 0.971 | S. cerevisiae deletion strains, locus YML124C, strain tub3, hits give low values 1.02 | S. cerevisiae deletion strains, locus YMR058W, strain fet3, hits give low values 0.971 | S. cerevisiae deletion strains, locus YMR078C, strain ctf18, hits give low values 1.01 | S. cerevisiae deletion strains, locus YMR125W, strain sto1, hits give low values 0.973 | S. cerevisiae deletion strains, locus YMR129W, hits give low values 0.981 | S. cerevisiae deletion strains, locus YMR205C, strain PFK2, hits give low values 0.97 | S. cerevisiae deletion strains, locus YMR223W, strain ubp8, hits give low values 1.02 | S. cerevisiae deletion strains, locus YMR231W, strain pep5, hits give low values 0.984 | S. cerevisiae deletion strains, locus YMR263W, strain SAP30, hits give low values 1 | S. cerevisiae deletion strains, locus YMR307W, strain GAS1, hits give low values 1.05 and 1 | S. cerevisiae deletion strains, locus YNL067W, strain RPL9B, hits give low values 1.01 | S. cerevisiae deletion strains, locus YNL071W, strain lat1, hits give low values 0.963 | S. cerevisiae deletion strains, locus YNL128W, strain TEP1, hits give low values 1.03 and 1.02 | S. cerevisiae deletion strains, locus YNL175C, strain NOP13, hits give low values 1.01 | S. cerevisiae deletion strains, locus YNL183C, strain NPR1, hits give low values 0.936 | S. cerevisiae deletion strains, locus YNL197C, strain WHI3, hits give low values 1.02 | S. cerevisiae deletion strains, locus YNL209W, strain ssb2, hits give low values 0.98 | S. cerevisiae deletion strains, locus YNL224C, strain SQS1, hits give low values 1.01 | S. cerevisiae deletion strains, locus YNL233W, strain BNI4, hits give low values 0.998 | S. cerevisiae deletion strains, locus YNL248C, strain rpa49, hits give low values 0.988 | S. cerevisiae deletion strains, locus YNL250W, strain rad50, hits give low values 1.03 | S. cerevisiae deletion strains, locus YNL271C, strain bni1, hits give low values 1.02 | S. cerevisiae deletion strains, locus YNL298W, strain CLA4, hits give low values 1.02 | S. cerevisiae deletion strains, locus YNL307C, strain MCK1, hits give low values 1.03 | S. cerevisiae deletion strains, locus YNL322C, strain KRE1 (second series), hits give low values 0.966 | S. cerevisiae deletion strains, locus YNL322C, strain KRE1, hits give low values 1.01 | S. cerevisiae deletion strains, locus YNR049C, strain mso1, hits give low values 0.977 | S. cerevisiae deletion strains, locus YNR052C, strain pop2, hits give low values 1.02 | S. cerevisiae deletion strains, locus YOL006C, strain TOP1, hits give low values 0.976 | S. cerevisiae deletion strains, locus YOL012C, strain htz1 1.63 | S. cerevisiae deletion strains, locus YOL147C, strain pex11, hits give low values 1.02 | S. cerevisiae deletion strains, locus YOR001W, strain rrp6, hits give low values 0.979 | S. cerevisiae deletion strains, locus YOR061W, strain CKA2, hits give low values 1.01 | S. cerevisiae deletion strains, locus YOR069W, strain VPS5, hits give low values 1.01 | S. cerevisiae deletion strains, locus YOR070C, strain gyp1, hits give low values 1.01 | S. cerevisiae deletion strains, locus YOR080W, strain dia2, hits give low values 0.971 | S. cerevisiae deletion strains, locus YOR083W, strain WHI5 (second series), hits give low values 1.05 | S. cerevisiae deletion strains, locus YOR083W, strain WHI5, hits give low values 0.976 | S. cerevisiae deletion strains, locus YOR106W, strain vam3, hits give low values 0.939 | S. cerevisiae deletion strains, locus YOR136W, strain idh2, hits give low values 1.02 | S. cerevisiae deletion strains, locus YOR144C, strain elg1, hits give low values 1.02 | S. cerevisiae deletion strains, locus YOR184W, strain ser1, hits give low values 1.04 | S. cerevisiae deletion strains, locus YOR231W, strain MKK1, hits give low values 0.983 | S. cerevisiae deletion strains, locus YOR265W, strain rbl2, hits give low values 0.97 | S. cerevisiae deletion strains, locus YOR270C, strain vph1, hits give low values 0.897 | S. cerevisiae deletion strains, locus YOR290C, strain snf2, hits give low values 0.927 | S. cerevisiae deletion strains, locus YOR316C, strain cot1, hits give low values 1.02 | S. cerevisiae deletion strains, locus YPL051W, strain arl3, hits give low values 0.972 | S. cerevisiae deletion strains, locus YPL055C, strain LGE1, hits give low values 1.01 | S. cerevisiae deletion strains, locus YPL078C, strain atp4, hits give low values 0.961 | S. cerevisiae deletion strains, locus YPL106C, strain sse1, hits give low values 0.956 | S. cerevisiae deletion strains, locus YPL240C, strain hsp82, hits give low values 0.978 | S. cerevisiae deletion strains, locus YPL241C, strain CIN2, hits give low values 1.01 and 1 | S. cerevisiae deletion strains, locus YPL256C, strain CLN2, hits give low values 0.981 | S. cerevisiae deletion strains, locus YPR119W, strain clb2, hits give low values 1.02 | S. cerevisiae deletion strains, locus YPR141C, strain kar3, hits give low values 1.01 | S. cerevisiae deletion strains, locus YPR163C, strain tif3, hits give low values 1.02 | S. cerevisiae deletion strains, locus YPR167C, strain met16, hits give low values 1.02 | S. cerevisiae deletion strains, strain wtn01, hits give low values 1.02 | S. cerevisiae strains, strain wild type, hits give low values 1
